Results published in PubChem BioAssay (NCATS).
Inconclusive results are not listed. Where a call stands in place of a potency, no number is given. Active and inactive are the calls of the source. Calls follow the shape of the dose curve; as a rule, active = well fitted inhibition curve with a large enough effect; inconclusive = small, poorly fitted or top-dose-only effect; inactive = no such curve, though single readings can be large or run the other way.

Columns and labels:
[1] = test system: Zika virus NS2B-NS3 protease (unlinked complex); test: Primary screen GU Rhodamine qHTS for Zika virus inhibitors: Unlinked NS2B-NS3 protease assay (AID 1347159); conditions: Recombinant ZIKV NS2B-NS3 protease, Rhodamine110 substrate fluorescence; series mostly up to 107 µM; also: nearly all actives have a fitted effect of over 60% in size
How it was run: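 Unlinked NS2B/NS3, 25 nM; Rhod110 peptide, 1.5 microM; compounds, up to 114 microM. Reaction run 15 min at RT in 10 mM Tris-HCl pH 8.0, 0.01% Tween 20; kinetic fluorescence change fitted with a 4-parameter Hill model.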

[2] = test system: Zika virus NS2B-NS3 protease (linked construct); test: Primary screen NINDS Rhodamine qHTS for Zika virus inhibitors (AID 1347160); conditions: purified NS2B-NS3 protease, Rhodamine110 substrate fluorescence; series mostly up to 33.1 µM; also: nearly all actives have a fitted effect of over 55% in size
How it was run: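 Single-chain NS2B-NS3 protease, 25 nM, pH 8.0; compounds preincubated 15 min. Activity: Rhodamine110 release from 1.5 microM substrate over 15 min, room temperature, data fitted to 4-parameter Hill.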

Compound | Potency [1] | Potency [2]
OC[C@@]1(O)CO[C@@H](OC[C@H]2O[C@@H](OCc3ccccc3)[C@H](O)[C@@H](O)[C@@H]2O)[C@@H]1O | inactive | inactive
COc1ccc(/C=C/C(=O)N2CCCC2)cc1 | inactive | inactive
O=C(Cc1ccc(Cl)cc1)Nc1cnccc1C(=O)O | inactive | inactive
C[C@H]1CC[C@@]2(OC1)O[C@H]1CC3C4CC[C@H]5C[C@@H](O[C@@H]6O[C@H](CO)[C@H](O[C@@H]7O[C@H](CO)[C@@H](O)[C@H](O[C@@H]8OC[C@@H](O)[C@H](O)[C@H]8O)[C@H]7O[C@@H]7O[C@H](CO)[C@@H](O)[C@H](O)[C@H]7O)[C@H](O)[C@H]6O)[C@H](O)C[C@]5(C)C4=CC(=O)[C@]3(C)[C@H]1[C@@H]2C (stereo not given in full) | inactive | inactive
CC1=C2C[C@H]3OC(=O)[C@H](O)[C@@]4(O)[C@@H](C)[C@@H](O)[C@H](O)C([C@@]2(C)[C@H](O)[C@@H](O)C1)[C@@]34C (stereo not given in full) | inactive | inactive
Cc1nnc(-c2sc(NC(=O)[C@H](C(C)C)n3c(=O)[nH]c4ccccc4c3=O)nc2C)o1 | inactive | inactive
CC[C@H]1OC(=O)[C@H](C)[C@@H](O[C@H]2C[C@@](C)(OC)[C@@H](O)[C@H](C)O2)C(C)[C@@H](O[C@@H]2O[C@H](C)C[C@H](N(C)C)[C@H]2O)[C@](C)(O)C[C@@H](C)CN(C)[C@H](C)[C@@H](O)[C@]1(C)O (stereo not given in full) | inactive | inactive
O=C(Cc1ccccc1)OC[C@H]1O[C@H](O[C@H]2O[C@H](CO)[C@@H](O)[C@H](O)[C@H]2O)[C@H](O)[C@@H](O)[C@@H]1O | inactive | inactive
CC1(C)CC[C@]2(C(=O)O[C@@H]3O[C@H](CO[C@@H]4O[C@H](CO)[C@@H](O)[C@H](O)[C@H]4O)[C@@H](O)[C@H](O[C@@H]4O[C@H](CO)[C@@H](O)[C@H](O)[C@H]4O)[C@H]3O)CC[C@]3(C)C(=CCC4[C@@]5(C)CC[C@H](O[C@@H]6OC[C@@H](O)[C@H](O)[C@H]6O)[C@@](C)(C(=O)O)C5CC[C@]43C)[C@@H]2C1 (stereo not given in full) | inactive | inactive
CC(=O)O[C@@H]1C[C@@H](C)[C@](O)(CCC2=CC(=O)OC2)[C@@]2(C)CCCC(C)(C)C12 (stereo not given in full) | inactive | inactive
CN(C)CCC[C@]1(c2ccc(F)cc2)OCc2cc(C#N)ccc21 | inactive | inactive
CC1(C)CC[C@]2(C(=O)O[C@@H]3O[C@H](CO)[C@@H](O)[C@H](O)[C@H]3O)CC[C@]3(C)C(=CCC4[C@@]5(C)CC[C@H](O[C@@H]6O[C@H](C(=O)O)[C@@H](O[C@@H]7O[C@H](CO)[C@@H](O)[C@H](O)[C@H]7O)[C@H](O)[C@H]6O[C@@H]6O[C@H](CO)[C@@H](O)[C@H](O)[C@H]6O)C(C)(C)C5CC[C@]43C)C2C1 (stereo not given in full) | inactive | inactive
C=C(CCO[C@@H]1O[C@H](CO)[C@@H](O)[C@H](O)[C@H]1O)C(=O)O | inactive | inactive
CSC(=O)OCC1=C[C@@H]2OC(=O)C3=CO[C@@H](O[C@@H]4O[C@H](CO)[C@@H](O)[C@H](O)[C@H]4O)[C@H]1[C@@H]32 | inactive | inactive
C=C1[C@H](OC(C)=O)[C@H]2[C@@H](OC(C)=O)C(C)C[C@]2(OC(C)=O)C(=O)[C@H](C)/C=C/C(C)(C)C(=O)[C@H](OC(=O)C(C)C)[C@H]1OC(C)=O (stereo not given in full) | inactive | inactive
CC(C)C1(O)NC(=O)C(CC2(O)c3ccccc3N3C(=O)C(C)(C)NC32)n2c1nc1ccccc1c2=O (stereo not given) | inactive | inactive
O=C(O)/C=C/c1ccc(O[C@@H]2O[C@H](CO)[C@@H](O)[C@H](O)[C@H]2O)cc1 | inactive | inactive
C/C=C/C=C/C=C/C(=O)N(C)C(C(=O)NC(C)C(=O)N1CCCC1C(N)=O)C(C)C (stereo not given) | inactive | inactive
C[C@@H]1O[C@@H](O[C@H]2[C@H](OC(=O)[C@]34CCC(C)(C)C[C@H]3C3=CCC5[C@@]6(C)C[C@@H](O)[C@@H](O)[C@@](C)(CO)C6[C@H](O)C[C@@]5(C)[C@]3(C)CC4)OC[C@H](O)[C@@H]2O)[C@H](O)[C@H](O)[C@H]1O[C@@H]1OC[C@@H](O)[C@H](O[C@H]2O[C@H](C)[C@@H](O)[C@H](O)[C@@H]2O)[C@H]1O (stereo not given in full) | inactive | inactive
CC1(C)CC[C@]2(C(=O)O[C@@H]3O[C@H](CO)[C@@H](O)[C@H](O)[C@H]3O)[C@H](O)C[C@]3(C)C(=CCC4[C@@]5(C)CC[C@H](O[C@@H]6OC[C@@H](O)[C@H](O)[C@H]6O)[C@@](C)(C(=O)O)C5CC[C@]43C)[C@@H]2C1 (stereo not given in full) | inactive | inactive
